Assay results from PubChem BioAssay (NCATS).
Results filed as inconclusive are left out. A call without a number means that no potency is given here. Calls of active or inactive are those of the source. The call rests on the fitted dose curve; in most records, active means well fitted activation curve with a large enough effect in the main read-out, with a control signal flat (not every such curve was filed as active); inconclusive means small, poorly fitted or top-dose-only effect, or effect the other way, or a change in a side signal; inactive means flat fitted curve, though single readings scatter.

These compounds were tested against 3',5'-cyclic-AMP phosphodiesterase 4B (Homo sapiens) (UniProt Q07343) (assay: qHTS Assay for Inhibitors of PDE-IV (AID 607)). Conditions: HEK293 ACTOne CNG channel cells, membrane potential fluorescence; series mostly up to 22.9 µM.
Procedure, shortened: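 HEK293 ACTOne cells with CNG channel (1000/well), endogenous PDE4; membrane potential dye, compounds up to 22.9 uM final. Fluorescence Ex 535/Em 590; RO 20-1724 (100 uM final) as reference.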

3',5'-cyclic-AMP phosphodiesterase 4B (Homo sapiens), sequence (Q07343 whole entry, looked up): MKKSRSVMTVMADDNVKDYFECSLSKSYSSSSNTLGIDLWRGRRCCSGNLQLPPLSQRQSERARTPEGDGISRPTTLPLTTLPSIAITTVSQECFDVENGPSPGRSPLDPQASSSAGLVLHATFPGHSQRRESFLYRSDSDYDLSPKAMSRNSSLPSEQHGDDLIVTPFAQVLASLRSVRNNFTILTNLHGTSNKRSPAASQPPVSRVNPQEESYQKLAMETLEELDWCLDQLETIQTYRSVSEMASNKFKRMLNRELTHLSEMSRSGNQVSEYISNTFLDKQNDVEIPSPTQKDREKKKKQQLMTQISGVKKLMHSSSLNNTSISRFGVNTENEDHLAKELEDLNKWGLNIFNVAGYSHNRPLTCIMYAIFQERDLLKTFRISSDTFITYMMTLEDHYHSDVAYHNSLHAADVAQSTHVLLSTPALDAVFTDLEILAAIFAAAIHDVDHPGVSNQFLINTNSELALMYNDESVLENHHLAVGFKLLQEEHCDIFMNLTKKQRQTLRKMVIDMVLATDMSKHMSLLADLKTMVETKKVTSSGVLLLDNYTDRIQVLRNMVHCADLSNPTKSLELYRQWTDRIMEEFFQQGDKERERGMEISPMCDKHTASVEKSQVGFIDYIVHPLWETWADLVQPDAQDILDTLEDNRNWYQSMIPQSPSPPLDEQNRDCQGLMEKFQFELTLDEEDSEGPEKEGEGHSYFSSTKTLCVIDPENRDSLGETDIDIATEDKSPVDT

Row | Structure (SMILES) | Potency
1 | Cc1cnc(CNc2cc(-c3cccnc3)ncn2)cn1 | inactive
2 | CS(=O)(=O)Nc1cccc(-c2cc(Nc3ccccc3)ncn2)c1 | inactive
3 | Cc1noc(C)c1-c1cncnc1-n1ccnc1 | inactive
4 | CCNc1ncc2nc(-c3ccc(Cl)cc3)c(=O)n(Cc3cccc(OC)c3)c2n1 | inactive
5 | COc1cccc(Nc2ncc3ncc(=O)n(C[C@H]4CCCO4)c3n2)c1 | inactive
6 | CN(Cc1ccco1)c1ncncc1-c1ccccc1C(F)(F)F | inactive
7 | COc1ccc2[nH]cc(CCNc3ccnc(-c4c(C)noc4C)n3)c2c1 | inactive
8 | COCCNc1ncnc2ccc(-c3c(C)noc3C)cc12 | inactive
9 | COc1cccc(Cn2c(=O)c(-c3cccs3)nc3cnc(N4CCNCC4)nc32)c1 | inactive
10 | COc1ccccc1CNc1cc(-c2ccccc2C(F)(F)F)ncn1 | inactive
11 | N#CCCn1c(=O)c(-c2cc(F)cc(F)c2)nc2cnc(Nc3ccccc3)nc21 | inactive
12 | COc1cccc(Nc2ncc3nc(CCc4ccccc4)c(=O)n(Cc4cccs4)c3n2)c1 | inactive
13 | Cc1ccccc1-c1ccc2ncnc(NCc3cccnc3)c2c1 | inactive
14 | Cc1cnc(CNc2ncncc2-c2ccc(N(C)C)cc2)cn1 | inactive
15 | Cc1cnc(CNc2cc(-c3ccccc3Cl)ncn2)cn1 | inactive
16 | COc1cccc(Cn2c(=O)c(-c3cccc(C#N)c3)nc3cnc(N4CCOCC4)nc32)c1 | inactive
17 | CN(C)C(=O)c1ccc(-c2cc(N(C)Cc3ccco3)ncn2)cc1 | inactive
18 | CNc1nc(-c2cccc(C#N)c2)nc2ccccc12 | inactive
19 | COc1cccc(-c2nc(NCCNC(C)=O)c3ccccc3n2)c1 | inactive
